Molecules are shown by their SMILES. Compounds without any hit were thinned out: in the full panel of roughly 83,000, 20% have a hit.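 Values shown are percent growth following 48 h exposure of cells in 96-well plates to a single concentration of compound; below 10 was considered active.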 A number with no mark means an inactive call. Calls of active or inactive are those of the source.

This test relates to HL-60(TB) leukemia. As to the kind of experiment: NCI-60 one-dose screen, 48 h (100 = growth as untreated, 0 = no growth, -100 = all killed). The conditions noted are these: 10 µM unless noted.
As to `Cc1ccc(C[P+](c2ccccc2)(c2ccccc2)c2ccccc2)cc1`, the growth is -63.4% (active). In the case of `COc1cc(/C=C/c2ccc3c(Br)cc(Br)c(O)c3n2)ccc1O`, the growth was -47.3% (active). For `COc1ccc2c(c1)[nH]c1c(/C=C/c3ccccc3)nccc12`, the growth is 61.1%. The result for `CC(=O)C[n+]1ccc(C)cc1Sc1ccccc1C` reads 109%; that for `COc1ccc(CN2C(=O)/C(=C\c3cc(OC)c(OC)c(OC)c3)c3cc(OC)ccc32)cc1`, -27.2% (active). For `COc1ccc(/C=C/C(=O)c2ccc(NC(=O)CSc3nnc(-c4cc(OC)c(OC)c(OC)c4)o3)cc2)cc1`, the growth is -53.4% (active). The result for `NCCCN` reads 98.8%. In the case of `CCC(c1cccc(Br)c1)C(C(=O)O)c1ccc(OC)cc1` (stereo not given) it was 96.2%; in that of `ClCC#CCSc1ncnc2c1ncn2CC#CCCl`, 8.79% (active). With `COc1ccccc1CNc1c2ccccc2nc2ccccc12`, the growth is 44.8%. In the case of `O=S(=O)(Nc1ccc(F)cc1)c1ccc(-c2cnc(C3CC3)o2)cc1` it was -28.1% (active); in that of `CC1=C(C(=O)OCC2CCN(C(=O)OC(C)(C)C)CC2)[C@H](c2cccc(Br)c2)C2=C(CC(C)(C)CC2=O)N1`, -17.1% (active). The result for `Cn1cc(C(=O)c2nc(-c3cn(C)c4ccc(F)cc34)no2)c2cc(F)ccc21` reads 93.3%. In the case of `FC(F)(F)c1ccc(-c2cnc(Cl)nc2NC2CCCCCC2)cc1` it was -6.33% (active); in that of `Cc1ccc(CCCC(=O)O)c(C)c1`, 98.3%. For the compound `CCN1C(=O)N(CC)C2C1NN=c1s/c(=C\c3cnc(C)n3C)c(=O)n12` (stereo not given), the growth is -33.3% (active). In the case of `C#C[C@]1(O)CC[C@H]2[C@@H]3CC=C4c5nc(Nc6ccccc6[N+](=O)[O-])sc5CC[C@]4(C)[C@H]3CC[C@@]21C` it was 77.7%; in that of `COc1cc(/C=C/c2nc(Nc3ccc(S(=O)(=O)Nc4cc(C)on4)cc3)c3ccccc3n2)ccc1O`, 27.4%. In the case of `Cc1cn2c(/C=C3/C(=O)Nc4c3ccc3ccccc43)c(C(F)(F)F)nc2s1` it was 1.47% (active); in that of `COc1ccccc1/C=C1\COc2ccc(O)c(O)c2C1=O`, -21.9% (active); in that of `O=C(Nc1cc(Nc2ncccc2-c2ncnc3nc[nH]c23)ccc1F)c1cc(C(F)(F)F)cc(C(F)(F)F)c1`, -11.3% (active). The result for `C#CCOc1ccc(C2=NN(CCCC)C3N=C(Cl)c4ncn(CCCC)c4N23)cc1OCC#C` (stereo not given) reads 99.4%. For `COc1ccc(/C=C2\CCCC3=C2N=C2SC=NN2C3c2ccc(OC)c(OC)c2)cc1OC` (stereo not given), the growth is 15%.

For the compound `O=C(COc1ccc(-c2nc3cc(Cl)c(Cl)cc3[nH]2)cc1)N=Nc1c(O)[nH]c2ccc(Cl)cc12`, the growth was 55.5%.

For the compound `COc1ccc(-c2csc3c2-n2cccc2C3=O)cc1O`, the growth was -18.3% (active). For the compound `COc1ccccc1/C=C\C(=O)c1ccccc1`, the growth is 48.3%. For the compound `Clc1ccc(C2CC(c3cccc(Nc4ccncc4)c3)=NN2c2ccccc2)cc1` (stereo not given), the growth is -38.6% (active). The result for `COc1ccc(-c2c(-c3ccccc3)noc2N)cc1OC` reads 95.2%; that for `O=S(=O)(c1ccccc1)n1ccc(-c2ccc3c(c2)CCO3)n1`, 109%. The result for `O=C(O)COc1ccc(Cl)c(Cl)c1` reads 111%. In the case of `Nc1nc2nnc(-c3ccccc3)c(-c3ccccc3)n2n1` it was 146%. Take `CN1CCN(Cc2ccc(NC(=O)c3cc(C#Cc4cnc(N)c5ncccc45)n(C)n3)cc2C(F)(F)F)CC1`: the growth is 107%. The result for `C=C[C@@H]1C[C@H](O)Cc2cc(F)ccc2N1` reads -2.59% (active). In the case of `Cc1nn(-c2ccccc2)c(Cl)c1/C=C(/NC(=O)c1ccccc1)c1nc2ccccc2[nH]1` it was 85.5%; in that of `Cc1ccc(C)c2c1sc1nc3n[nH]c(N)c3c(=N)n12`, 112%.

Turning to `CCOCC[P+](c1ccccc1)(c1ccccc1)c1ccccc1`, the growth was 11.7%. The result for `c1ccc(-c2n(Cc3ccc4ccccc4n3)cc[n+]2Cc2ccc3ccccc3n2)cc1` reads -33.1% (active); that for `CC1=CC2C(C(O)CC3(C)C2CC(C)C32OCOC23COCO3)C2(C)C/C(=C/O)C(=O)C=C12` (stereo not given), -12.3% (active); that for `CCCS(=O)(=O)Nc1cccc(Nc2ncnc3cc(NC(=O)CCl)ccc23)c1Cl`, -35.5% (active). With `CCCCC[C@@H]1Cc2cc(O)c(C(=O)O)c3c2[C@H](C[C@@]2(CCCO2)O3)O1`, the growth is 86.5%.

The values above are taken from PubChem BioAssay (NCI).
